Among all 110,000 compounds or so, about 230 (0.21%) showed an effect of 50% or more. This is one part of a sample in which strong results are shown more often than they occur.
The molecules below were run against DPAP1 (Plasmodium falciparum, UniProt Q8IIJ9) (assay: primary screen, percent inhibition; read by cleavage of a fluorogenic dipeptide substrate; higher = more effect of the substance).
Chain of DPAP1 (Q8IIJ9 whole entry, looked up): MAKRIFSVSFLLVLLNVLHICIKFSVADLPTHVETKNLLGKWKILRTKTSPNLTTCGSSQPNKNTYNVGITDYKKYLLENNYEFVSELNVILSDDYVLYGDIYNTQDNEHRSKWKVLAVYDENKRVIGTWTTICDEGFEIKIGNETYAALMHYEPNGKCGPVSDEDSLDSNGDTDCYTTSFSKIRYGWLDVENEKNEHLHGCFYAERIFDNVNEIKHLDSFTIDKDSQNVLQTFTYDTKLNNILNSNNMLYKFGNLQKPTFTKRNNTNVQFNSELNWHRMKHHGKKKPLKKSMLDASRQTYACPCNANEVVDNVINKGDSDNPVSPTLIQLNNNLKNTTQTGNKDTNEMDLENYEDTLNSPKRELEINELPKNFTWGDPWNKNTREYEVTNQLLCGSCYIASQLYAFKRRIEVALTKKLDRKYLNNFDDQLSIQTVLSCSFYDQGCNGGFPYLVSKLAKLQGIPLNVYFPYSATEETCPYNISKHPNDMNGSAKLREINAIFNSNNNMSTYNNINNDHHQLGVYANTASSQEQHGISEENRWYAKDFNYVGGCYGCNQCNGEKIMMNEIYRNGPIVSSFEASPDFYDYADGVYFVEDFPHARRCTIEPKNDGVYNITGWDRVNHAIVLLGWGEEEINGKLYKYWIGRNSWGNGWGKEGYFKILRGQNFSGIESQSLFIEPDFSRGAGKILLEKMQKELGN
Parameters: species or system P. falciparum D10 trophozoite lysates; single well
With c1ccc2c(Cc3c[nH]c4ccccc34)c[nH]c2c1 the “% Inhibition @ 10 uM” value was -0.0372%. With Sc1nc(-c2ccccc2)cn1-c1ccccc1 the “% Inhibition @ 10 uM” value was 37.1%. For CCOc1ccc(-c2cn(-c3ccccc3F)c(S)n2)cc1, the “% Inhibition @ 10 uM” value was 56.2%. N#CNC(=N)CSc1nc(-c2ccccc2)cc(C(F)(F)F)c1C#N was tested, and the “% Inhibition @ 10 uM” value was 0.0719%. For N#CC1=C2SCN(Cc3ccco3)CN2C(=O)CC1c1cccs1 (stereo not shown), the “% Inhibition @ 10 uM” value was 47.7%. COc1ccc(NC(=O)c2ccc(C)c(Br)c2)cc1 was tested, and the “% Inhibition @ 10 uM” value was 2.42%. With CCn1c(C(=O)NCc2ccccn2)cc2oc3ccccc3c21 the “% Inhibition @ 10 uM” value was -3.96%. With Sc1nnc2[nH]c3ccccc3c2n1 the “% Inhibition @ 10 uM” value was 56.9%. Clc1ccc(-c2nn3c(C4COc5ccccc5O4)nnc3s2)cc1 (stereo not shown) was tested, and the “% Inhibition @ 10 uM” value was 53.7%. For O=C1N=C(N2CCN(C3=NC(=O)/C(=C\c4cccc(O)c4)S3)CC2)S/C1=C\c1cccc(O)c1, the “% Inhibition @ 10 uM” value was 6%. In the case of CCn1c(C(=O)N2CCC(C(=O)NCCN(CC(C)C)CC(C)C)CC2)cc2sccc21, the “% Inhibition @ 10 uM” value is reported as -5.19%. For Cc1cc(C(F)(F)F)c(C#N)c(SCc2ccccc2)n1, the “% Inhibition @ 10 uM” value was 2.23%. With c1ccc(C(CCNC2CN3CCC2CC3)c2ccccc2)cc1 (stereo not shown) the “% Inhibition @ 10 uM” value was -0.0908%. O=C1CC(c2ccccc2)NC(=O)N1 (stereo not shown) was tested, and the “% Inhibition @ 10 uM” value was -2.86%. CC(C)CCNc1c(-c2cccc(Cl)c2)[nH]c2c(C#N)cnn12 was tested, and the “% Inhibition @ 10 uM” value was -4.71%. CC1=CC2=NC(=O)/C(=C\c3cccn3CCCOc3ccc(C)cc3)C(=N)N2O1 was tested, and the “% Inhibition @ 10 uM” value was -1.43%. With N#C/C(=C\c1c(Oc2ccccc2Cl)nc2ccccn2c1=O)c1nc2ccccc2[nH]1 the “% Inhibition @ 10 uM” value was -1.86%. In the case of Cc1cccc(Nc2nc(-c3sc(N)nc3C)cs2)c1, the “% Inhibition @ 10 uM” value is reported as 2.7%. In the case of Cc1ccc(COc2ncnc3[nH]cnc23)c(C)c1, the “% Inhibition @ 10 uM” value is reported as -3.09%. For COCCCNC(=O)Cc1coc2ccc3ccccc3c12, the “% Inhibition @ 10 uM” value was 2.01%. For COc1cc(-c2nnc3sc(/C=C/c4ccco4)nn23)cc(OC)c1OC, the “% Inhibition @ 10 uM” value was 6.01%. In the case of N#Cc1c(C(F)(F)F)cc(-c2cccs2)nc1SCc1nc(N)nc(N2CCOCC2)n1, the “% Inhibition @ 10 uM” value is reported as 64.2%. With CC1CCCCN1CCNc1ncnc2onc(-c3ccc(Cl)cc3)c12 (stereo not shown) the “% Inhibition @ 10 uM” value was -3.95%. For Cc1cc(C)c2c(=O)n(CC(=O)NCCc3ccc(Cl)cc3)sc2n1, the “% Inhibition @ 10 uM” value was 15.6%. COc1cc(/C=C2\N=C(c3cc(OC)c(OC)c(OC)c3)OC2=O)cc(OC)c1OC was tested, and the “% Inhibition @ 10 uM” value was 0.607%. For CC(=O)c1c(S)nc(-c2ccccc2)nc1N1CCN(Cc2ccccc2)CC1, the “% Inhibition @ 10 uM” value was 29.2%. With Cc1cccc(-c2[nH]c3c(C#N)cnn3c2NCCC(C)C)c1 the “% Inhibition @ 10 uM” value was 3.84%. In the case of O=C(NC1CCCC1)N(Cc1ccc2c(c1)OCO2)C1CCN(Cc2ccccc2)CC1, the “% Inhibition @ 10 uM” value is reported as -1.41%. Cc1nc2ccccc2c2oc(C(=O)NCc3ccc(F)cc3)cc12 was tested, and the “% Inhibition @ 10 uM” value was 1.62%. With CCc1nc(SCc2cccnc2)c(C#N)c(C(F)(F)F)c1C the “% Inhibition @ 10 uM” value was 0.775%. With CCCCCCc1cc2cc(-c3csc(N)n3)c(=O)oc2cc1O the “% Inhibition @ 10 uM” value was 1.12%. In the case of COCCOC(=O)N/C=C\c1nc(O)c2ccccc2n1, the “% Inhibition @ 10 uM” value is reported as -4.65%. COc1cc(C2CC(=O)N3CN(Cc4ccco4)CSC3=C2C#N)ccc1O (stereo not shown) was tested, and the “% Inhibition @ 10 uM” value was 17.5%. CCOc1ccc(C2CC(=O)N3CN(CCO)CSC3=C2C#N)cc1 (stereo not shown) was tested, and the “% Inhibition @ 10 uM” value was 61.2%. COc1ccc(N(C(C)C(=O)Nc2ccc(C(C)C)cc2)S(C)(=O)=O)cc1 (stereo not shown) was tested, and the “% Inhibition @ 10 uM” value was -1.57%. With COCCCNC(=O)c1cnn2c(C(F)(F)F)cc(-c3cccs3)nc12 the “% Inhibition @ 10 uM” value was -2.26%. COc1cc(C2=N/C(=C\c3ccc(C(C)(C)C)cc3)C(=O)O2)cc(OC)c1OC was tested, and the “% Inhibition @ 10 uM” value was 84.3%. For COc1ccc(-c2nc3scc(CCNC(=O)c4cc(OC)c(OC)c(OC)c4)n3n2)cc1, the “% Inhibition @ 10 uM” value was 5.49%. In the case of COc1cc2c(NCc3ccccc3)cc(O)c(CC(=O)Nc3ccccc3)c2cc1OC, the “% Inhibition @ 10 uM” value is reported as 66.3%. For COc1cc(C2CC(=O)N3CN(C4CCCCC4)CSC3=C2C#N)ccc1O (stereo not shown), the “% Inhibition @ 10 uM” value was -1.28%. In the case of COc1ccc(CN2CCN(c3cccc(C)c3C)CC2)cc1OC, the “% Inhibition @ 10 uM” value is reported as 9.04%. CNC(=S)N(CCc1c(C)[nH]c2ccc(Cl)cc12)Cc1ccccn1 was tested, and the “% Inhibition @ 10 uM” value was -4.14%. In the case of COc1ccc(OC)c(NC(=O)c2ccc(OC(C)C)cc2)c1, the “% Inhibition @ 10 uM” value is reported as -1.88%. In the case of O=c1c2c3c(sc2[nH]c(=S)n1-c1ccccc1)CN(Cc1ccccc1)CC3, the “% Inhibition @ 10 uM” value is reported as 57.7%. With Cc1cc(C)c2nc(N3CCCC(C(=O)N4CCCCCC4)C3)sc2c1 (stereo not shown) the “% Inhibition @ 10 uM” value was 1.8%. In the case of COc1ccc(C2N=C(NO)c3ccccc3N2)cc1 (stereo not shown), the “% Inhibition @ 10 uM” value is reported as -0.424%. COCCNC(=O)CSc1[nH]c(-c2cccc(OC)c2)nc1-c1ccccc1 was tested, and the “% Inhibition @ 10 uM” value was 0.163%. In the case of CCn1ncc(Br)c1C(=O)Nc1ccc(S(=O)(=O)Nc2ccc(OC)cc2)cc1, the “% Inhibition @ 10 uM” value is reported as -4.43%. For Cc1nc2ccc(Cl)cc2c2c(N)c3ccccc3n12, the “% Inhibition @ 10 uM” value was 66%.
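Further: 30 min substrate incubation versus DMSO and 10 µM JCP410 controls.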
